Results from PubChem BioAssay (NCATS).
Inconclusive results are not listed. Calls of active or inactive are those of the source. Calls follow the shape of the dose curve; as a rule, active = well fitted curve in the direction sought with a large enough effect; inconclusive = small, poorly fitted or top-dose-only effect, or another doubt; inactive = no such curve, though single readings can be large; an effect the other way counts as inactive or inconclusive.

Legend:
[1] = target: Cellular tumor antigen p53 (Homo sapiens) (UniProt P04637); test: Primary qHTS for small molecule compounds that upregulate eGFP-tagged delta133p53alpha (in N-terminal) cells. (AID 2060322); conditions: NCI-H358 eGFP-delta133p53alpha fluorescence, 24 h; activation: stronger effect = higher value;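 also: series mostly up to about 56 µM; 0% = DMSO vehicle and 100% = reference activator; nearly all actives have a fitted effect of over 75% in size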
Procedure, shortened: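 NCI-H358 cells pre-induced 24 h with 10 ng/ml doxycycline to express N-terminal eGFP-delta133p53alpha, then dosed 24 h at 37C without doxycycline; fixed, Hoechst-stained, GFP intensity by laser scanning cytometry, normalized to DMSO (0%) and 57.5 uM 5-azacytidine (100%).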

[2] = target: Aldehyde dehydrogenase, mitochondrial (Homo sapiens) (UniProt P05091); test: qHTS for Inhibitors of the Aldehyde Dehydrogenase Family (ALDH2) Primary screen (AID 2061308);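 also: plate controls were vehicle for no effect and reference inhibitor for full effect; nearly all actives have a fitted effect of over 55% in size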
[3] = target: Retinaldehyde dehydrogenase 3 (Homo sapiens) (UniProt P47895); test: qHTS for Inhibitors of the Aldehyde Dehydrogenase Family (ALDH1A3) Primary screen (AID 2061315);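 also: plate controls were DMSO vehicle for no effect and reference inhibitor for full effect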

Chain of Cellular tumor antigen p53 (Homo sapiens) (P04637 whole entry, looked up): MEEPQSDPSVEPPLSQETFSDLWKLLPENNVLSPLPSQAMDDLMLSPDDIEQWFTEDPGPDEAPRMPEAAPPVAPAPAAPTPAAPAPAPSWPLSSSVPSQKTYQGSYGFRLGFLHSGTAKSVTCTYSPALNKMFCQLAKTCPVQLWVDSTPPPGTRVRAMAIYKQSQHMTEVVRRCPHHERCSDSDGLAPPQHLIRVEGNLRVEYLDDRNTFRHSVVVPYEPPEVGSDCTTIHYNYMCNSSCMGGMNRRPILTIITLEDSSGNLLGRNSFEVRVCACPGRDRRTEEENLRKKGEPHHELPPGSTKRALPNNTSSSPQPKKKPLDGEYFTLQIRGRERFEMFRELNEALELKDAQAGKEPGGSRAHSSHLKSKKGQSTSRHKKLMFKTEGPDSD

C[C@H](CN1CCCC1)C(=O)c1ccc(C(F)(F)F)cc1
inactive: activation [1] 21% | Potency [2] | Potency [3]

COc1cccc(Cn2ncc3c4sc(S(C)=O)cc4n(C)c3c2=O)c1 (stereo not drawn)
inactive: activation [1] 7.67% | Potency [2] | Potency [3]

CC1(C)C2CCC(CO[C@@H]3O[C@H](CO[C@@H]4OC[C@](O)(CO)[C@H]4O)[C@@H](O)[C@H](O)[C@H]3O)C1C2 (stereo partly drawn)
inactive: activation [1] -5.34% | Potency [2] | Potency [3]

COC(=O)C1(C)CCCC2(C)c3ccc(C(C)C)cc3C(O)C(O)C12 (stereo not drawn)
inactive: activation [1] -14.3% | Potency [2] | Potency [3]

CC(C)(C)c1ccc(NC(=O)N2CCN(c3ncccc3Cl)CC2)cc1
inactive: activation [1] -11.5% | Potency [2] | Potency [3]

C=C1C(=O)O[C@@H]2CC(C)=C([C@@H](C)CCCOC(C)=O)[C@@H](O)[C@H]12
inactive: activation [1] 28.6% | Potency [2] | Potency [3]

C[C@@H]1C[C@H](O[C@@H]2O[C@H](CO[C@@H]3OC[C@](O)(CO)[C@H]3O)[C@@H](O)[C@H](O)[C@H]2O)CC(C)(C)[C@H]1/C=C/[C@@H](C)O
inactive: activation [1] -29.5% | Potency [2] | Potency [3]

CC1=CC(=O)C(=C(C)C)CC2C1CCC2(C)O (stereo not drawn)
inactive: activation [1] -7.14% | Potency [2] | Potency [3]

C=CC1(C)C=C2CC[C@H]3[C@@](C)(C(=O)O)CCC[C@]3(C)C2CC1 (stereo partly drawn)
inactive: activation [1] -0.763% | Potency [2] | Potency [3]

Fc1ccc(-c2c3cccc(C(F)(F)F)c3nn2Cc2ccc(F)cc2Cl)cc1
inactive: activation [1] -8.11% | Potency [2] | Potency [3]

OC[C@H]1O[C@@H](Oc2ccccc2)[C@H](O)[C@@H](O)[C@@H]1O
inactive: activation [1] -0.893% | Potency [2] | Potency [3]
